# Data from PubChem BioAssay (NCATS).
# Records with an inconclusive call do not appear. Entries that show only a call come without a potency. Activity calls are given as the source filed them. The call rests on the fitted dose curve.
# Biological target: Nucleoprotein (Lymphocytic choriomeningitis virus (strain Armstrong)) (UniProt P09992)
# Test: qHTS for Inhibitors of the Functional Ribonucleoprotein Complex (vRNP) of Lymphocytic Choriomeningitis Arenaviruses (LCMV): LCMV Primary Screen - GLuc reporter signal (AID 1347086); further: nearly all actives have a fitted effect of over 70% in size
# Settings: LCMV minigenome vRNP cell assay, Gaussia luciferase reporter; series mostly up to 57.5 µM
# Potency means the concentration at half of the fitted maximal effect.
# Chain of Nucleoprotein (Lymphocytic choriomeningitis virus (strain Armstrong)) (P09992 whole entry, looked up): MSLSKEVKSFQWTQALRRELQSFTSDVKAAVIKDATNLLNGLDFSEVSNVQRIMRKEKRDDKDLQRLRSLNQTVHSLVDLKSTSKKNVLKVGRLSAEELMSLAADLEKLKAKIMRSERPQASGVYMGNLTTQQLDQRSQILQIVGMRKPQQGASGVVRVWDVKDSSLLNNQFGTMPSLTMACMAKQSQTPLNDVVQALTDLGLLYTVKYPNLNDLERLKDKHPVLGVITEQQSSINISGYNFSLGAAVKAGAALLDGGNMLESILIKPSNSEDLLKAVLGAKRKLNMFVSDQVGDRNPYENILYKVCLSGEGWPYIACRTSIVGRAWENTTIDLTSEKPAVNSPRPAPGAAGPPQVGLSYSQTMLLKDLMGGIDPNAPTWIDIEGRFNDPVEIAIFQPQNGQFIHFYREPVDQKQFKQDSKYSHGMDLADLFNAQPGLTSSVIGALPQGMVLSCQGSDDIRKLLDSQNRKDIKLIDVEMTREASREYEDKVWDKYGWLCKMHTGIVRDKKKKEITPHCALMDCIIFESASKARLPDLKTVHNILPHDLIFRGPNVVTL
row,SMILES,Potency
1,C[C@@H]1OC(O[C@H]2[C@H](Oc3cc(O)c4c(=O)c(O)c(-c5ccc(O)cc5)oc4c3)O[C@H](CO)[C@@H](O)[C@@H]2O)[C@H](O)[C@H](O)[C@H]1O (stereo not given in full),inactive
2,COc1ccc([C@@H](OC)[C@@]2(Cc3ccc(O)cc3)N=C(N)N(C)C2=O)cc1,inactive
3,O=C(/C=C/c1ccccc1)OCCc1ccccc1,inactive
4,COc1cc(C2c3cc4c(c(O)c3CC3COC(=O)C32)OCO4)cc(OC)c1O (stereo not given),inactive
5,O=C(O)/C=C/c1ccc2c(c1)OCO2,inactive
6,CC(C)(C)[N+]([O-])=Cc1ccc(S(=O)(=O)O)cc1S(=O)(=O)O,inactive
7,Cn1c(=O)c(-c2ccccc2)c(O)c2ccccc21,inactive
8,COc1ccc(/C=C/C(=O)O)cc1,inactive
9,CC(=O)N1CCN(c2ccc(OCc3nn(C)c(C)c3-c3cccc4c(CCCOc5cc(C)c(Cl)c(C)c5)c(C(=O)O)n(Cc5cccnc5)c34)cc2)CC1,inactive
10,C=C(C)[C@@H]1CCC2=CCC[C@@H](C)[C@]2(C)C1,inactive
11,N[C@@H](CCCCNC(=O)CCCC[C@@H]1SC[C@H]2NC(=O)N[C@H]12)C(=O)O,inactive
12,CC1(C)CC(=O)CC(C)(C)N1,inactive
13,C=CC(C)(CCC=C(C)C)OC(=O)CC (stereo not given),inactive
14,COC(=O)C1(Cc2ccc(O)c(CC3OC3(C)C)c2)OC(=O)C(O)=C1c1ccc(O)cc1 (stereo not given),inactive
15,OC[C@H]1O[C@@H]2O[C@H]3[C@H](O)[C@@H](O)[C@@H](O[C@H]4[C@H](O)[C@@H](O)[C@@H](O[C@H]5[C@H](O)[C@@H](O)[C@@H](O[C@H]6[C@H](O)[C@@H](O)[C@@H](O[C@H]7[C@H](O)[C@@H](O)[C@@H](O[C@H]8[C@H](O)[C@@H](O)[C@@H](O[C@H]9[C@H](O)[C@@H](O)[C@@H](O[C@H]1[C@H](O)[C@H]2O)O[C@@H]9CO)O[C@@H]8CO)O[C@@H]7CO)O[C@@H]6CO)O[C@@H]5CO)O[C@@H]4CO)O[C@@H]3CO,inactive
16,CCC(C)c1nccnc1OC (stereo not given),inactive
17,CC(C)NC[C@@H](C(=O)N1CCN(c2ncnc3c2[C@H](C)C[C@H]3O)CC1)c1ccc(Cl)cc1,0.863 µM (active)
18,CC(=O)O[C@]1(C(C)=O)CC[C@@H]2[C@@H]3C[C@H](C)C4=CC(=O)CC[C@]4(C)[C@H]3CC[C@@]21C,inactive
19,COc1cc(C(=O)O[C@H]2C/C(C)=C/CC/C(C)=C/[C@@H](O)C2C(C)C)ccc1O (stereo not given in full),inactive
20,CC(C)=CCOc1ccc2ccc(=O)oc2c1,inactive

row,SMILES,Potency
1,CC12CCC(=O)C=C1CCC1C2CCC2(C)C(C(=O)CO)CC(O)C12 (stereo not given),inactive
2,OC/C=C/c1ccccc1,inactive
3,CC(=O)c1ccccc1O,inactive
4,COc1c2ccoc2nc2c(OC)c(O[C@@H]3O[C@H](C)[C@@H](O)[C@@H](O)[C@H]3O)ccc12,inactive
5,COc1ccc2ccc(=O)oc2c1CC(=O)C(C)C,inactive
6,CC(C)(O)Cc1ccccc1,inactive
7,CC[C@H]1O[C@]2(CC[C@@H]1C)C[C@@H]1C[C@@H](C/C=C(\C)C[C@@H](C)/C=C/C=C3\CO[C@@H]4[C@H](O)C(C)=C[C@@H](C(=O)O1)[C@]34O)O2,inactive
8,CC/C=C\CCOC(=O)CCCCC,inactive
9,C[C@H]1O[C@H](O[C@H]2[C@H](O)[C@@H](O)[C@@H](O[C@H]3[C@H](O)[C@@H](O)C(O)O[C@H]3CO)O[C@H]2CO)[C@H](O)[C@@H](O)[C@H]1N[C@H]1C=C(CO)[C@@H](O)[C@H](O)[C@@H]1O (stereo not given in full),inactive
10,CC(C)CN(C[C@H](O)[C@H](Cc1ccccc1)NC(=O)O[C@H]1CCOC1)S(=O)(=O)c1ccc(N)cc1,inactive
11,NC(=O)c1ncn([C@@H]2O[C@H](CO)[C@@H](O)[C@@H]2O)c1N,inactive
12,CC(Cc1c[nH]c2ccccc12)C(=O)O (stereo not given),inactive
13,CC(C)=CCC/C(C)=C/C(=O)O,inactive
14,CCCc1ccc(OC)cc1,inactive
15,CCCCCCC(CO)CCCC (stereo not given),inactive
16,CCCCCCCCCCCCC(=O)CCCCC(=O)O,inactive
17,COc1ccc(CO)cc1,inactive
18,C=C1CC23C[C@H]4[C@@H]5[C@@]6(C)C[C@H](OC(=O)c7ccccc7)[C@@H](OC(C)=O)[C@]57[C@@H]2[C@@H](OC(C)=O)[C@H]1[C@@H](O)[C@H]3[C@H]7N4C6,inactive
19,O=C(O)C=C(Br)Br,inactive
20,O=C1CCCCCCCCCCCCCCO1,inactive
